The supplement of paper PMC6555819

test system: PPARg:RXRa DBDmut IVT, anti-RXR (DBD mutation: RXRa K156A/R161A, NR concentration 270 nM, RXRa partner concentration 90 nM); assay: PBM binding z-score (relative to random genomic background probes); higher = stronger binding; sequences stand for … in GC…GCGATTGACAGCGTAGAATGAAGG
Outline: (§1)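 The probes on custom Agilent 4×180K protein-binding microarrays were double-stranded, with 34-nt variable regions bearing direct-repeat seeds, single-nucleotide variants, half-site ablations and random human genomic background sequences. Incubation lasted 1 h with ligand-free nuclear receptor dimers in PBS pH 7.4, 2% milk, 0.02% Triton X-100, 1 mM DTT, 0.2 mg/mL BSA and 0.4 mg/ml salmon testes DNA. Antibodies against each partner (one per run) detected bound dimers, and fluorescence scans were regression-normalized. Binding z-scores take the random background probes as reference.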

| Sequence | PBM binding z-score |
| --- | --- |
| TCGAGTAGGTTAGGGGCATGCAGAATGGCGTCGA | 1.92 |
| TCATATAGGTGAAGGTGAAAGTCGAACGATATGA | 6 |
| GCGACCGGGGCAAAGCAGGTTACCATAAGGTTGG | 1.27 |
| CAGACTGGGGCAAGGTTACCATAACGCACAGCCA | 4.18 |
| CCTAGTTGGTCTAGGTCACACACGCTATAGGTAC | 2.17 |
| ATATGTAGGTTATCGGGTCATTCCGTTTGCGCAT | 7.56 |
| CCTAACAGGCCAATCTGGGTCACTCAAGGCTTGA | 4.43 |
| CCTAGCAGGCCAGGGTCACTCGAGCATTTCGCTT | 0.58 |
| CAAACTAGGTCGCGAAAGGTCAAAGTCGAATGAC | 6.96 |
| ACTAGTTGGTCAGCCGAGGTCACACACAATTCGG | 1.8 |
| TCTTGTAGATCAATAGAGATTAAGAAAGTGCGCT | 1.45 |
| ACTAGTTGGTCAGCTGAGGTCAGACACAATTCGG | 1.02 |
| AGAACGAGGGCACGCTGAGTTGATAGAAGAGTAG | 3.93 |
| ACTCGGAGGCCAAAGGTCAGAGCTACGCCAGTGA | 1 |
| TATACAGCGTCAAAGGCCAGAGTACGAATGTCGA | -0.701 |
| AGAACGAGGGCACGCTTAGTTGATAGCAGAGTAG | 4.36 |
| GCTTACGGGTCAAAGCTTATAGCATGAATAGAAT | 4.24 |
| TGTCAAAGTTCAAAGGTAACATAAGTATCCACAC | 0.298 |
| AGTCAAAGTTCATCTAGGTACCGTAAGATATGCT | 0.148 |
| CCTAGTTGGTCAAGGTCACACAAGCTATAGGTAC | 2.43 |

| Sequence | PBM binding z-score |
| --- | --- |
| ATATGTAGGTTATCGGGACATTCAGTTTGCGCAT | 7.42 |
| CCTCACGGGTCAAGGTTATAGCACGGGTGGTACG | 0.0332 |
| TCATATTGGTAAACAGGTGAAAGTCCGTAAGTTA | 2.2 |
| CTCGAAAGGTCGGTCGAGGTGAGTATACGGATAA | 0.299 |
| CGTCCAAGGTCATAGGAGGTCAGTTAAGACAGAT | 3.03 |
| GATACAGGGTCAGCTAGAGGCCAGAGTTTGGAAA | 1.39 |
| GCTAGTTGGTCAGTAAAAGGTCACACATCGGTCG | 1.75 |
| TCATATAGGTAAAAGGTGGAAGTCGGTGTGGTAA | 5.75 |
| GCAGACAGGTGAAACGCAGGAAACTCAGGGTGGC | 0.874 |
| CCTGCTAGATCAATGGTCAGCTAAAGCAGCTCGC | -0.539 |
| GTACCAGGGTGAATAGGTCGTTGATGAGTAGGCG | 0.914 |
| TCATATAGGTCAATGCTAGGTGAAAGTCCGATCT | 6.69 |
| GCTAGCTGGCCATTTGGGTCACTCAATGACGGGC | 0.293 |
| TCATATAGGTAAACGTGAAAGTCGAACGATATGA | 3.9 |
| CAAACTAGGTCAAAGGTCTAAGTCGAGCCAACCA | 8.53 |
| GCTTACGGGTCATAGGTTATAGCATGAATAGAAT | 3.9 |
| CAAACTAGGTCACGAAAGGTCAAAGACGAATGAC | 8.52 |
| CGTCCCAGGTCAATGCTAGGTCAGTGAAAGCATT | 2.01 |
| TCTCGGAGGACACGAACGGTCAGAGCTCGACATC | 1.13 |
| CCGACTGGGGCATAATGTTACCATAAGCCAGCCC | 2.47 |

test system: PPARg:RXRa IVT, anti-PPARg (NR concentration 270 nM, RXRa partner concentration 90 nM); assay: as above
Outline: as §1

| Sequence | PBM binding z-score |
| --- | --- |
| TCGAGTAGGTTAGGGGCATGCAGAATGGCGTCGA | 1.32 |
| TCATATAGGTGAAGGTGAAAGTCGAACGATATGA | 6.13 |
| GCGACCGGGGCAAAGCAGGTTACCATAAGGTTGG | 1.24 |
| CAGACTGGGGCAAGGTTACCATAACGCACAGCCA | 4.53 |
| CCTAGTTGGTCTAGGTCACACACGCTATAGGTAC | 3.05 |
| ATATGTAGGTTATCGGGTCATTCCGTTTGCGCAT | 7.62 |
| CCTAACAGGCCAATCTGGGTCACTCAAGGCTTGA | 5.18 |
| CCTAGCAGGCCAGGGTCACTCGAGCATTTCGCTT | 1.02 |
| CAAACTAGGTCGCGAAAGGTCAAAGTCGAATGAC | 7.13 |
| ACTAGTTGGTCAGCCGAGGTCACACACAATTCGG | 3.12 |
| TCTTGTAGATCAATAGAGATTAAGAAAGTGCGCT | 0.39 |
| ACTAGTTGGTCAGCTGAGGTCAGACACAATTCGG | 1.86 |
| AGAACGAGGGCACGCTGAGTTGATAGAAGAGTAG | 3.46 |
| ACTCGGAGGCCAAAGGTCAGAGCTACGCCAGTGA | 4.07 |
| TATACAGCGTCAAAGGCCAGAGTACGAATGTCGA | 0.258 |
| AGAACGAGGGCACGCTTAGTTGATAGCAGAGTAG | 4.09 |
| GCTTACGGGTCAAAGCTTATAGCATGAATAGAAT | 3.92 |
| TGTCAAAGTTCAAAGGTAACATAAGTATCCACAC | 4.93 |
| AGTCAAAGTTCATCTAGGTACCGTAAGATATGCT | 2.85 |
| CCTAGTTGGTCAAGGTCACACAAGCTATAGGTAC | 4.01 |

| Sequence | PBM binding z-score |
| --- | --- |
| ATATGTAGGTTATCGGGACATTCAGTTTGCGCAT | 6.98 |
| CCTCACGGGTCAAGGTTATAGCACGGGTGGTACG | 1.85 |
| TCATATTGGTAAACAGGTGAAAGTCCGTAAGTTA | 1.5 |
| CTCGAAAGGTCGGTCGAGGTGAGTATACGGATAA | 1.21 |
| CGTCCAAGGTCATAGGAGGTCAGTTAAGACAGAT | 4.5 |
| GATACAGGGTCAGCTAGAGGCCAGAGTTTGGAAA | 2.54 |
| GCTAGTTGGTCAGTAAAAGGTCACACATCGGTCG | 2.98 |
| TCATATAGGTAAAAGGTGGAAGTCGGTGTGGTAA | 3.56 |
| GCAGACAGGTGAAACGCAGGAAACTCAGGGTGGC | 0.378 |
| CCTGCTAGATCAATGGTCAGCTAAAGCAGCTCGC | -0.867 |
| GTACCAGGGTGAATAGGTCGTTGATGAGTAGGCG | 2.01 |
| TCATATAGGTCAATGCTAGGTGAAAGTCCGATCT | 6.83 |
| GCTAGCTGGCCATTTGGGTCACTCAATGACGGGC | 1.17 |
| TCATATAGGTAAACGTGAAAGTCGAACGATATGA | 2.6 |
| CAAACTAGGTCAAAGGTCTAAGTCGAGCCAACCA | 8.69 |
| GCTTACGGGTCATAGGTTATAGCATGAATAGAAT | 5.19 |
| CAAACTAGGTCACGAAAGGTCAAAGACGAATGAC | 9.24 |
| CGTCCCAGGTCAATGCTAGGTCAGTGAAAGCATT | 2.96 |
| TCTCGGAGGACACGAACGGTCAGAGCTCGACATC | -0.161 |
| CCGACTGGGGCATAATGTTACCATAAGCCAGCCC | 2.12 |
